# Reference: PubChem BioAssay (NCATS)
# Inconclusive results are not listed. Active and inactive are the calls of the source. Calls come from the whole dose curve; as a rule, active = well fitted inhibition curve with a large enough effect; inconclusive = small, poorly fitted or top-dose-only effect; inactive = flat fitted curve, though single readings scatter.
# Tested on: not listed separately
# Assay: Drug repurposing screens with cells derived from glioblastoma tumor samples (AID 1345199); note: nearly all actives have a fitted effect of over 40% in size
# Conditions: GBM patient neurospheres viability, ATP luminescence, 48 h; tumour line A
# How it was run: (§1)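 Four patient lines of CD133+ GBM neurospheres were screened at several concentrations; hits were retested in those lines plus three slower-growing GBM lines, using 48-hour treatment and ATP-based viability.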
# % is set by controls: 0 for no effect and ±100 for the full control effect; potency is the fitted concentration of half-maximal effect.
row,Compound,Potency
1,NC1=NCC2c3ccccc3Cc3ccccc3N12 (configuration not stated),12.6 µM (active)
2,C[C@]12CC[C@@H]3c4ccc(O)cc4C[C@@H](CCCCCCCCCS(=O)CCCC(F)(F)C(F)(F)F)[C@H]3[C@@H]1CC[C@@H]2O (some centres not stated),4.47 µM (active)
3,CCCN1C[C@H](CSC)C[C@@H]2c3cccc4[nH]cc(c34)C[C@H]21,7.94 µM (active)
4,CNCCCN1c2ccccc2CCc2ccccc21,8.91 µM (active)
5,Cc1ccc(/C(=C\CN2CCCC2)c2ccccn2)cc1,17.8 µM (active)
6,NC(N)=N/N=C/c1c(Cl)cccc1Cl,15.8 µM (active)
7,CN1C[C@H](C(=O)N[C@]2(C)O[C@@]3(O)[C@@H]4CCCN4C(=O)[C@H](Cc4ccccc4)N3C2=O)C[C@@H]2c3cccc4[nH]cc(c34)C[C@H]21,10 µM (active)
8,Cc1cc(C)c(/C=C2\C(=O)Nc3ccccc32)[nH]1,31.6 µM (active)
9,COC(=O)[C@H]1[C@H]2C[C@@H]3c4[nH]c5cc(OC)ccc5c4CCN3C[C@H]2C[C@@H](OC(=O)c2cc(OC)c(OC)c(OC)c2)[C@@H]1OC,5.01 µM (active)
10,CCOC(=O)c1cnc2c(cnn2CC)c1NN=C(C)C,11.2 µM (active)
11,NC(N)=NC(=O)Cc1c(Cl)cccc1Cl,5.62 µM (active)
12,CC(C)(C)c1ccc(C(=O)CCCN2CCC(OC(c3ccccc3)c3ccccc3)CC2)cc1,2.51 µM (active)
13,CN(C)CC[C@@H](c1ccc(Br)cc1)c1ccccn1,11.2 µM (active)

# Tested on: astro (control astrocytes)
# Assay: as above
# Conditions: viability, ATP luminescence, 48 h; series mostly up to 45.9 µM; activity, negative = cell killing: at the top concentration
# How it was run: as §1
Compound,"activity, negative = cell killing",Potency
CCN(CC)CCNC(=O)c1cc(S(C)(=O)=O)ccc1OC,-11.9% [at 21.2 µM] (inactive),
NC1=NCC2c3ccccc3Cc3ccccc3N12 (configuration not stated),-23.2% (inactive),
C[C@H](CS)C(=O)N1CCC[C@H]1C(=O)O,-14.9% (inactive),
Cc1ccc(/C(=C\CN2CCCC2)c2ccccn2)cc1,-20.2% (inactive),
NC(N)=N/N=C/c1c(Cl)cccc1Cl,-28.2% (inactive),
CC[N+](C)(C)c1cccc(O)c1,-10.3% [at 21.2 µM] (inactive),
O=C(CCCN1CCC(O)(c2cccc(C(F)(F)F)c2)CC1)c1ccc(F)cc1,-29.2% (inactive),
C[n+]1cc2c3c(ccc2c2ccc4cc5c(cc4c21)OCO5)OCO3,,4.47 µM (active)
CCOC(=O)c1cnc2c(cnn2CC)c1NN=C(C)C,-20.5% (inactive),
COCC(=O)O[C@]1(CCN(C)CCCc2nc3ccccc3[nH]2)CCc2cc(F)ccc2[C@@H]1C(C)C,,10 µM (active)
NC(N)=NC(=O)Cc1c(Cl)cccc1Cl,-30.8% (inactive),
CC(C)(C)c1ccc(C(=O)CCCN2CCC(OC(c3ccccc3)c3ccccc3)CC2)cc1,,12.6 µM (active)
CN(C)CC[C@@H](c1ccc(Br)cc1)c1ccccn1,-21.4% (inactive),
CC(N=C(NC#N)Nc1ccncc1)C(C)(C)C (configuration not stated),-9.79% (inactive),
